# Screening data (PubChem)
# Sampled rows, rich in hits. Any-hit rate of the full collection: about 7%.
# proKLK7 act = proKLK7 zymogen activators, primary screen, biochemical, fluorescence intensity | Kallikrein-7 (Homo sapiens), P49862 | purified proKLK7, EDANS-DABCYL substrate fluorescence; 100% is mature enzyme control, 0% vehicle | activation, % at 7 µM | hit rate 0.9% among 370,000 | AID 652039, 2013;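 active means activation above the mean of all tested compounds plus 3 SD, computed per campaign excluding outliers beyond control limits, cut at about 13% in these data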
# AHR activator = AHR activators, primary screen, cell-based, luminescence, luciferase reporter, human; AHR-responsive luciferase reporter cells; activation, % at 5 µM; hit rate 2.5% among 320,000; in the data active means activation above about 47%;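 further: 0% = vehicle wells and 100% = reference agonist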
# ADAM10 inh = human ADAM10 inhibitors, primary screen, biochemical, QFRET, HTS; inhibition, % at 7 µM; hit rate 0.62% among 370,000; recombinant ADAM10, EDANS/DABCYL FRET peptide cleavage, 3 h; Disintegrin and metalloproteinase domain-containing protein 10 (Homo sapiens), O14672;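 active means inhibition above a per-campaign cutoff equal to the mean of compounds falling between control-based bounds plus 3 SD, cut at about 20% in these data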;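 further: 0% = DMSO wells while the 100% control is not disclosed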
# Target sequence (O14672 214-748 limits assumed): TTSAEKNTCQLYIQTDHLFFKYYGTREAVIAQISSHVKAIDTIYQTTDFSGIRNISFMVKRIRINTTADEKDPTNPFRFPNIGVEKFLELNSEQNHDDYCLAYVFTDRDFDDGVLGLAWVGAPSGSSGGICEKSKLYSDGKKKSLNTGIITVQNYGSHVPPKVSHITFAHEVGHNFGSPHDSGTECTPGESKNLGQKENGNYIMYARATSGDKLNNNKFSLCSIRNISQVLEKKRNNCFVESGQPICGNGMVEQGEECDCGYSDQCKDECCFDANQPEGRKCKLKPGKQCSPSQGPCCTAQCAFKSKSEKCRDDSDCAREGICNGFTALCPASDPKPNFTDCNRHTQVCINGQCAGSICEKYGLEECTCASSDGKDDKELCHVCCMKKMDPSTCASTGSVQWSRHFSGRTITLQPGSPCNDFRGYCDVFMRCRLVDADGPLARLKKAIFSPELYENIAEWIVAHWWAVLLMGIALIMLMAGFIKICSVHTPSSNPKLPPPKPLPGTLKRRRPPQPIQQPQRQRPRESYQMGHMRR
# ADAM17 inh = ADAM17 inhibitors, primary screen, biochemical, QFRET | inhibition, % at 6.95 µM | hit rate 0.83% among 370,000 | recombinant ADAM17, EDANS/DABCYL FRET peptide cleavage | Disintegrin and metalloproteinase domain-containing protein 17 (Homo sapiens), P78536;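 active means inhibition above the mean of compounds lying between control limits plus 3 SD, set per campaign, cut at about 8.5% in these data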;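 further: 0% = DMSO-only wells as the low control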
# rCAG binder = binders of r(CAG) RNA repeats, primary screen, biochemical, fluorescence. hit rate 1.3% among 370,000. r(CAG) RNA repeat, TO-PRO-1 dye displacement fluorescence. inhibition, % at 3 µM;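 active means inhibition above the plate cutoff, the mean of all test compounds on that plate plus 3 SD, cut at about 35% in these data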;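 further: 0% = DMSO alone and 100% = 100 µM mitoxantrone as full dye displacement; higher means more dye released from RNA so lower well fluorescence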
# NR3A LBD binder = binders of NR3A ligand-binding domain, primary screen, biophysical, differential scanning fluorimetry, uHTS. Glutamate receptor ionotropic, NMDA 3A (GRIN3A) ligand-binding domain. NR3A LBD differential scanning fluorimetry, Tm shift; 0% = protein alone, 100% = glycine-bound protein. Tm shift relative to glycine control, % at 25 µM. hit rate 2.5% among 340,000;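 active means melting temperature shift of at least 10% of the positive control shift, at one fixed dose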
# Starred values were filed as active, the others as inactive; i = inactive; x = not tested or not shown.
SMILES,proKLK7 act,AHR activator,ADAM10 inh,ADAM17 inh,rCAG binder,NR3A LBD binder
Cc1noc(C)c1COc1ccc(C(=O)OCC(=O)Nc2ccc(C(=O)N(C)C)cc2)cc1,0,0,-2,-4,-6,-3
CCOC(=O)c1ccc(NC(=S)NCCc2ccc(F)cc2)cc1,0,-1,7,7,3,24*
O=C(C=Cc1ccccc1)c1cc(Br)ccc1O,0,x,-7,-2,1,9
O=[N+]([O-])c1c(Nc2ccccc2)ccc2nonc12,0,-1,5,-1,2,-1
NC(=O)c1cc2ccccc2o/c1=N/NC(=O)c1ccccc1,1,51*,0,-1,5,1
O=C(/C=C/c1cccc(F)c1)Nc1nccs1,0,19,-2,-1,-4,3
CCNC(=O)C(Cc1ccccc1)NC(=O)OCc1ccccc1 (stereo not drawn),0,-1,-3,-6,-4,-2
O=C(NCCc1ccccc1)OCc1cn(Cc2cccc(Cl)c2)nn1,0,x,7,0,-2,x
COc1ccc(-c2cc(C(=O)N3CCCCCC3)c3ccccc3n2)cc1OC,3,x,-96,-26,1,x
CC(C)CNC(=O)c1coc(=O)c(Br)c1,27*,7,-492,-126,-2,4
COc1cc(C)c(C(=O)Oc2cc(C)c(C(=O)O)c(O)c2)c(O)c1,0,0,-8,-1,35*,-13
Cc1nn(-c2ccccc2)c2sc(C(=O)NNC(=O)COc3ccccc3)cc12,0,58*,-38,-7,19,-3
CCn1ncc(/C=C2/SC(=S)NC2=O)c1C,0,2,4,-1,2,12*
C/C(=N/NC(=O)c1ccc(Cl)s1)c1ccc(NC(=O)COc2ccc(Cl)cc2)cc1,-1,55*,-6,-2,2,-3
C#CCNC(=O)C[C@@H]1C(=O)N2CCCC3=C2[C@@]1(C(=O)OC)CCCC3,0,x,-2,-2,3,x
CCn1nc(NS(=O)(=O)c2ccc(F)cc2)c2cc3cccc(C)c3nc21,0,1,-2,-3,63*,-3
CSc1nc(N)nc(SCC(=O)Nc2ccc(Cl)cc2)c1C#N,0,6,18,3,22,29*
Oc1ccc2ccccc2c1C1Nc2cccc3cccc(c23)N1,x,21,x,x,x,3
CN[C@H]1C[C@H]2c3[nH]c4cccc(-c5ccc6c(c5)OCO6)c4c3CCN2C[C@H]1[C@H](C)O,-1,x,-49,-15,22,x
CC(=O)C1(C(=O)N2CCOCC2)CC(c2ccccc2C(F)(F)F)=NO1 (stereo not drawn),1,x,-9,-5,2,x
Cc1nn(Cc2c(F)c(F)c(F)c(F)c2F)c(C)c1NC(=O)c1cccc(COc2ccc(Cl)cc2)c1,0,-4,-5,0,3,-1
CCc1nn2cc(C(=O)c3cc(Cl)ccc3O)cnc2c1-c1ccc(F)cc1,0,4,-2,-1,2,27*
CCC1CCCCN1C(=O)COc1ccc2c(c1)OCO2 (stereo not drawn),0,48*,-1,0,-1,-1
COc1ccc(C(=O)CC(c2ccccc2)S(=O)(=O)c2ccc(C)cc2)cc1 (stereo not drawn),x,4,x,x,x,x
c1ccc2c(c1)nc(CN1CCOCC1)n1c3ccccc3nc21,0,4,-19,-11,1,0
SMILES,proKLK7 act,AHR activator,ADAM10 inh,ADAM17 inh,rCAG binder,NR3A LBD binder
Cc1cccc(C)c1NC(=O)C1(C)CN(S(C)(=O)=O)CC(=O)N1CCc1c[nH]c2ccccc12 (stereo not drawn),0,x,-8,1,7,x
COc1ccc(Cl)cc1NC(=O)C/C(C)=N/NC(=O)CC#N,1,72*,5,-2,6,1
COc1cccc(-c2ccc(CC[C@H]3O[C@H]4CC[C@H](CO)O[C@H]4C[C@H]3NS(C)(=O)=O)cc2)c1,1,x,5,1,2,x
O=C(N/C(=C/c1cccnc1)C(=O)N1CCCCCC1)c1cccc(Br)c1,-1,48*,-7,-9,-6,1
Cc1cccc(N=C2NC(=O)/C(=C/c3cccn3C)S2)c1C,1,1,7,4,7,-4
CCN(CC)CCOc1cc2c(nn1)Oc1ccccc1N2C,16*,-1,i,-210,1,0
COc1ccc(Cl)cc1NC(=O)CSc1nc(C)cc(C)n1,1,9,2,2,-6,-2
Cc1cc(-c2ccncc2)n2ncc(-c3ccccc3)c2n1,0,x,0,-1,0,x
O=C(Nc1nccs1)C(Br)C(Br)c1ccccc1 (stereo not drawn),1,52*,-2,1,2,3
NC(=O)COC(=O)CC(c1ccccc1)c1ccccc1,1,-1,1,-2,-2,-1
O=C1NCCN1CCN1CCC(c2cn(-c3ccc(F)cc3)c3ccc(Cl)cc23)CC1,1,x,-2,3,1,x
N/C(=N\OC(=O)c1ccc(Cl)cc1Cl)c1ccc(Cl)cc1,0,24,-4,1,3,18*
CCC[C@H]1[C@@H](OC(=O)NCc2ccco2)CC[C@@]23CCCN2C(=O)CCC[C@@H]13,x,x,-2,-7,x,x
c1cnc(SCC2CCCCC2)c(-c2nc3ccccc3[nH]2)c1,0,x,-9,-2,0,x
O=C(Nc1ccc(Cl)cc1)C1Cc2c(-c3ccccc3)ccnc2O1 (stereo not drawn),0,x,11,4,1,x
COc1ccc(/C=N/Nc2nc(-c3cccnc3)nc3ccccc23)c(OC)c1,-4,51*,-34,-11,2,5
COC(=O)c1nccnc1N,4,x,i,i,1,14*
O=C(COc1ccc(S(=O)(=O)NCc2ccccc2)cc1Cl)NCc1ccncc1,0,4,4,1,2,0
O=C(NN1C(=O)c2ccccc2NC1c1ccco1)c1ccccc1 (stereo not drawn),1,2,-114,-46,1,1
COc1ccc(CN2CCN(c3nc4ccccc4s3)CC2)cc1,0,x,2,-4,-3,1
